Source: PubChem
This is a sample that favours compounds with a hit; in the whole collection about 3.8% have one here.
HepG2 tox – HepG2 cytotoxicity, counter-screen for TGF-b inhibitors. HepG2 CAGA-GFP viability, ATP luminescence, 18 h. AID 588856. Potency, µM (series often up to 46.1 µM), for inactives: at the top dose activity change, negative = cytotoxicity, usual class: cytotoxic. 410,000 compounds, 0.76% hits
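HepG2 CAGA-GFP cells (1000/well, DMEM with 1% FBS) received compound, then TGF-beta at 500 pg/mL final, and were incubated 18 hours at 37 degrees C. Viability was read by CellTiter-Glo luminescence. Media-only wells were set as complete cell-killing and DMSO as no toxicity.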
ATXN2 expr inh – inhibitors of ATXN2 expression. HEK-293 ATXN2-luciferase reporter, luminescence, 24 h. Potency, µM (titrated, usually from 57 µM), for the others: at the highest dose activity change, negative = inhibition, most hits filed as inhibitors. 360,000 compounds, 0.72% hits; also: % is scaled to controls: 0 for no effect and ±100 for the full control effect; nearly all actives have a fitted effect of over 55% in size
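qHTS (up to 57 uM final) was run with 24 h compound exposure of reporter cells at 37 °C. Each well was multiplexed: SteadyGlo luminescence measured ATXN2-luciferase expression after a fluorogenic Gly-Phe-AFC viability readout (25 uM final).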
S2 tox – viability counter-screen for ATXN expression inhibitors. Potency, µM (series often up to 56.7 µM), usual class: cytotoxic. S2 cells (HEK-293 line with an ATXN2-luciferase reporter) viability, CellTiter-Fluor protease fluorescence, 24 h. 400,000 compounds, 0.49% hits. AID 651635; also: nearly all actives have a fitted effect of over 40% in size
TGFb SMAD3 inh – TGF-b pathway inhibition | HepG2 CAGA-GFP TGF-b/SMAD3 reporter, GFP fluorescence, 18 h; TGF-beta stimulated, 500 pg/mL final | Potency, µM (doses to about 46.1 µM), inactives show at the highest dose activity, negative = inhibition, hits mostly inhibitors | AID 588855 | 410,000 compounds, 1.2% hits; also: % is scaled to controls: 0 for no effect and ±100 for the full control effect; nearly all actives have a fitted effect of over 65% in size
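Read-out: total well GFP (ex488/em500-530) summed from mean per-cell fluorescence. Cells: HEPG2 CAGA-GFP, 1% FBS DMEM, 18 h at 37 degrees C with 500 pg/mL final TGF-beta. Unstimulated wells served as the full-inhibition control; stimulated DMSO wells = 0%.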
A549 tox – kills or reduces viability of A549 cells in Nrf2 counter-screen; A549 ARE-Fluc cells, CellTiter-Fluor viability, 18-24 h; Potency, µM (series often up to 46 µM), for inactives: top-dose activity change, negative = cytotoxicity, most hits filed as inhibitors; 390,000 compounds, 0.16% hits; AID 504648; also: % is scaled to controls: 0 for no effect and ±100 for the full control effect
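A549 ARE-Fluc cells in 5% FBS OPTI-MEM, 5000 cells/well, rested 2 h then exposed to compounds in concentration-response for 18-24 h at 37 °C. Viability by CellTiter-Fluor fluorescence (Ex 405/Em 525) after 30 min; luciferase luminescence (BugLite, 15 min, RT) read afterwards.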
Nrf2 inh – blocks Nrf2 signaling; A549 ARE-Fluc reporter, luciferase luminescence, 18-24 h; Potency, µM (titrated, usually from 46 µM), for the others: top-dose activity change, negative = inhibition, most hits filed as inhibitors; 360,000 compounds, 2.1% hits; AID 504444; also: % is scaled to controls: 0 for no effect and ±100 for the full control effect; nearly all actives have a fitted effect of over 60% in size
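A549 ARE_Fluc cells, 5000/well, 5% FBS OPTI-MEM; compounds in dose-response, 18-24 h at 37 °C/5% CO2; CellTiter-Fluor viability read (Ex 405/Em 525), then BugLite luciferase luminescence = Nrf2 activity.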
* = called active by the depositor; i = inactive; ? = inconclusive; nt = no result given; [ ] = another dose, or the depositor's remark. Calls follow the shape of the dose curve; as a rule, active = well fitted curve in the direction sought with a large enough effect; inconclusive = small, poorly fitted or top-dose-only effect, or another doubt; inactive = no such curve, though single readings can be large; an effect the other way counts as inactive or inconclusive. Potency is read from the fitted curve at half-maximal effect.

SMILES	HepG2 tox	ATXN2 expr inh	S2 tox	TGFb SMAD3 inh	A549 tox	Nrf2 inh
CCc1ccc(OCC(O)CN2CCC(CN3C(=O)c4cccc5cccc(c45)C3=O)CC2)cc1 (stereo not given)	-8%	25µM*	nt	-14%	2%	-9%
CCOC(=O)N1CCN(Cc2ccc3c(c2)CN(C(=O)c2noc4c2CCCC4)CCO3)CC1	nt	nt	i	nt	nt	nt
Cc1ccc(NC(=O)c2ccc(CNS(=O)(=O)c3ccc4c(c3)C(C)(C)C(=O)N4C)cc2)cc1	-11%	nt	nt	0%	3%	0%
CSc1nn(Cc2ccc(C)cc2)c(N)c1S(=O)(=O)c1ccccc1	-33%	-20%	i	?	-1%	16µM*
COCCNC(=S)N/N=C(\C)c1ccc(Cl)c(Cl)c1Cl	8%	-24%	i	?	7%	8%
CC(C)c1ccccc1NC(=O)Nc1nc(C(N)Cc2ccc(C(F)(F)F)cc2)cs1 (stereo not given)	8.9µM*	?	nt	11µM*	nt	nt
CCCOc1ccc(CNC(=O)Cn2ncn3c(cc4sc(CC)cc43)c2=O)cc1	6%	nt	nt	-7%	-5%	3%
S=c1c2c(nc3nc[nH]n13)CCC2	-64%	nt	6.3µM*	10µM*	2%	14%
CCc1ccc(-c2csc(NC(=O)C3CCCO3)c2C(=O)OC(C)C)cc1 (stereo not given)	-20%	20%	i	-15%	-17%	?
O=C(CSc1nnc2[nH]c(=O)cc(-c3ccccc3)n12)Nc1cc(C(F)(F)F)ccc1Cl	2%	nt	nt	0%	9%	nt
O=[N+]([O-])c1ccc(/C=N/Nc2nc(N3CCCC3)nc(N3CCCC3)n2)o1	-49%	-11%	?	?	?	23µM*
COc1ccccc1C(=O)NC(=S)Nc1ccc(N2CCN(C(=O)c3ccco3)CC2)cc1	6%	-37%	i	2%	-17%	21µM*
C=CCOc1ccc(Br)cc1/C=C1/SC(=Nc2ccc(C(=O)O)cc2)NC1=O	-3%	13%	i	3%	-6%	-30%
CC(OC(=O)c1snc(C(=O)NC2CCCCC2)c1N)C(=O)NC(C)(C)C (stereo not given)	-34%	-13%	i	-18%	-20%	11µM*
CC(C(=O)NCCS(=O)(=O)c1ccc(Cl)cc1)S(=O)(=O)c1ccc(Cl)cc1 (stereo not given)	8%	-13%	?	40%	-1%	9.2µM*
CCOC(=O)CCC(NC(=O)c1cncc(O)c1)C(=O)OCC (stereo not given)	-1%	-4%	i	0%	-6%	10%
Cn1cc(Br)c(C(=O)n2cc(Br)cn2)n1	2%	-17%	i	5%	-3%	7%
Cc1cc(C)c(C(=O)C2OC(=O)C(C)(C)C(=O)C2(C)C)c(C)c1 (stereo not given)	2%	-22%	i	9%	0%	nt
O=C(COc1ccccc1-c1nc(-c2ccccc2)no1)Nc1ccccc1[N+](=O)[O-]	0%	4%	i	-24%	4%	18µM*
O=C(CCN1Cc2ccccc2C1)c1ccc2c(c1)OCCO2	10µM*	?	nt	13µM*	0%	6%
Cc1ccccc1C1c2[nH]c3ccccc3c2C[C@H]2C(=O)N(c3ccccc3C(=O)NCCCN3CCOCC3)C(=O)N12 (stereo not given in full)	-10%	-7%	i	10%	-11%	?
Cc1csc(N/N=C/c2ccccn2)n1	-27%	14µM*	nt	?	?	?
O=C(CCN1CCN(S(=O)(=O)c2ccc(Br)cc2)CC1)Nc1ccccc1F	19%	-24%	i	?	5%	-3%
NS(=O)(=O)c1ccc(N=Nc2c(=O)[nH]n3c(=O)c4c([nH]c23)CCCC4)cc1	7%	-17%	9.5µM*	9%	?	-4%
CCOCCCNC(=S)N1CCN(c2nc(-c3ccccc3)cs2)CC1	-33%	?	i	?	-16%	16µM*
SMILES	HepG2 tox	ATXN2 expr inh	S2 tox	TGFb SMAD3 inh	A549 tox	Nrf2 inh
O=S(=O)(O)c1cccc2c(N=Nc3ccc(O)c4ncccc34)cccc12	1%	-7%	?	3%	12µM*	-39%
Cc1ccc(N2CCN(S(=O)(=O)c3ccc4oc(=O)ccc4c3)CC2)c(C)c1	0%	-16%	i	-16%	3%	?
Cc1ccccc1S(=O)(=O)Cc1ccc(C(=O)N2CC(C)CC(C)C2)o1 (stereo not given)	0%	0%	i	-5%	2%	9%
CCOc1cc(C2c3c(-c4cc(C)ccc4O)n[nH]c3C(=O)N2CCCOC(C)C)ccc1O (stereo not given)	-13%	nt	nt	13µM*	1%	13%
COc1ccc(Nc2ccc3cc(S(=O)(=O)N4CCCC4)ccc3n2)cc1Cl	-13%	-37%	i	-5%	-25%	26µM*
COc1cc(OC)c(C#N)c(S(=O)(=O)Cc2ccccc2)c1	1%	-4%	i	-8%	-8%	-25%
CCOC(=O)c1c(C)nc2c(c1-c1ccccc1)C(=O)c1ccccc1-2	-8%	-5%	i	-18%	-19%	13µM*
C=CCc1cccc(/C=N/NC(=O)C(C)Nc2ccc(C)cc2)c1O (stereo not given)	-70%	22µM*	i	?	-1%	?
C/C(N)=C(/C#N)C(=O)CSc1nc2scc(-c3ccccc3)c2c(=O)n1C	-7%	-29%	i	-1%	1%	15µM*
CCn1cc2nc(SCc3ccc(C)cc3)n(CCc3ccccc3)c(=O)c2n1	2%	?	i	-4%	?	21µM*
Cc1ccc(C(=O)NCC(=O)OCC(=O)/C=C2\N(C)c3ccccc3C2(C)C)cc1C	-38%	-21%	i	-20%	0%	-15%
O=Nc1ccc(O)c2ncccc12	-96%	nt	16µM*	?	?	?
CN(Cc1nc2ccccc2[nH]1)C(=O)C1CCC(=O)N(CCc2cccc(F)c2)C1 (stereo not given)	-6%	3%	i	-7%	0%	-3%
CC(C)COC(=O)c1cccc2c1-c1ccccc1/C2=N\O	-100%	4%	?	14µM*	-25%	?
Cc1c(C=O)c2ccccn2c1C(=O)c1cccs1	3%	9%	i	0%	0%	-11%
CC(=O)c1ccc(NC(=O)c2ccc(NC(=O)c3ccco3)cc2)cc1	0%	-6%	i	0%	-4%	?
N#Cc1c(Nc2ccccc2C(F)(F)F)s[nH]c1=O	-53%	-9%	i	20µM*	-8%	4%
COc1ccccc1OCC(=O)Nc1ccc(CSc2ccccc2)cc1C	-16%	-4%	i	-6%	-15%	10µM*
CCOc1ccc(C(=O)OCc2cc(=O)n3nc(C(C)C)sc3n2)cc1	-20%	-2%	i	?	-1%	?
